Assay results from PubChem BioAssay AID431 (Sanford-Burnham Center for Chemical Genomics, 2006).
Screen size: about 63,000 compounds; about 1,100 (1.7%) were called active. Only a selection was taken, and actives are over-represented in it overall. Results with a measured potency or affinity are listed apart. Unmarked numbers belong to inactive results.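 The calls were made as follows: active = compounds whose percent cytotoxicity in the single-dose primary screen, scaled between solvent and toxic-drug controls, exceeds 50; inactive = the rest.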

Experiment: cytotoxicity in KRAS-transformed pancreatic duct cells, primary screen, cell-based, fluorescence, HTS (AID 431);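 also: 0% = DMSO solvent wells and 100% = doxorubicin-treated wells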
Settings: HPDE-C7K KRASV12 cells, Alamar Blue viability, 48 h; at 10 µM; hits give high values

| SMILES | cytotoxicity |
| --- | --- |
| COc1ccc(C(=O)c2coc3ccc(O)c(CN4CCCCC4)c23)cc1 | 16.8% |
| Oc1ccc(Nc2nc(-c3ccc(O)cc3)cs2)cc1 | 84.1% (active) |
| CCCN(CCC)C(=O)C1CCN(c2cc(C)nc3c(-c4ccc(OC)c(OC)c4)c(C)nn23)CC1 | 7.2% |
| Cc1cnc(C(=O)Nc2ccccc2C(=O)N2CCOCC2)cn1 | 1.7% |
| CS(=O)(=O)NCCCc1ccccc1 | -3.7% |
| Cc1cc(C2=CC(C)(c3cc(C)oc3C)Nc3nc(C(F)(F)F)nn32)c(C)o1 (centres undefined) | 56.2% (active) |
| CCC(C)n1nccc1NC(=O)C(C)OC(=O)c1cc2ccccc2[nH]1 (centres undefined) | 7% |
| Clc1ccc(-c2ccc(-c3nn4c(-c5ccco5)nnc4s3)o2)cc1 | -10% |
| CC(C)CCNC(=O)CN(C(=O)CCC(=O)Nc1ccccn1)c1ccc2c(c1)OCO2 | -9.3% |
| COc1cccc(OCc2nc3ncc(Br)cc3[nH]2)c1 | 64.8% (active) |
| CC(C)OC(=O)CCC1(C(=O)O)CCC(=O)NC1 (centres undefined) | -7.1% |
| c1ccc(Nc2nc(N3CCCCC3)nc(N3CCNCC3)n2)cc1 | 75.8% (active) |
| O=C(Nc1nc2ccccc2[nH]1)c1ccc(F)cc1 | -12% |
| O=C(NCc1ccccn1)c1cn(CCc2ccccc2)nn1 | -5% |
| O=S(=O)(Nc1nccs1)c1ccc2c(c1)OCCO2 | 5.1% |
| CCCn1c(CNS(=O)(=O)c2ccc(C)cc2)nc2ccccc21 | 5.2% |
| CCOC(=O)N1CCN(S(=O)(=O)c2cc(Cl)ccc2Cl)CC1 | -7.3% |
| Cc1cc(C)c2c(CC(=O)NCc3ccco3)coc2c1 | 5.6% |
| Cc1[nH]c(=S)[nH]c(=O)c1Cc1ccccc1 | -7.5% |
| COc1cc(C2C(C(C)=O)=C(C)Nc3ncnn32)ccc1O (centres undefined) | 2.2% |
| O=C(O)c1ccc(Cl)c(S(=O)(=O)NCc2ccco2)c1 | -11.1% |
| Cc1oc(-c2cccc(Cl)c2)nc1CN1CCC(C(=O)NCC2CCCO2)CC1 (centres undefined) | 21.4% |
| O=C(CN1CCc2ccccc2C1)Nc1ccccc1N1CCCCCC1 | 62.4% (active) |
| CCOc1ccc(C2CC(c3ccc(OC)cc3)n3ncnc3N2)cc1 (centres undefined) | -6.4% |
| CC(C)CC(=O)Nc1c2c(nn1-c1ccc(F)cc1)CSC2 | -0.6% |

| SMILES | cytotoxicity |
| --- | --- |
| CC(C)c1ccc(O)c(N)c1 | 8% |
| COc1ccc2c(c1)c1ncnc(N3CCN(Cc4ccc5c(c4)OCO5)CC3)c1n2C | 43.1% |
| O=C(C1CCN(S(=O)(=O)c2cccnc2)CC1)N1CCN(C2CCCC2)CC1 | -8.1% |
| COc1ccc(-c2nnnn2-c2ccccc2OC)cc1 | 36.6% |
| Cc1c(NC(=O)CSc2nnnn2Cc2ccccc2)c(=O)n(-c2ccccc2)n1C | -13.5% |
| COC(=O)c1ccc(C(=S)N2CCOCC2)cc1 | -0.4% |
| O=C1c2ccccc2-c2ncnc3cccc1c23 | -4.9% |
| COc1cc(NC(=O)c2ccc(COc3ccccc3Br)o2)cc(OC)c1OC | 68.9% (active) |
| O=C(Nc1ccccc1C(=O)N1CCCC1)c1cccc(S(=O)(=O)N2CCCCCC2)c1 | -4.2% |
| COc1cccc(N2CCN(C(=O)CCn3c(=S)[nH]c4cc5c(cc4c3=O)OCO5)CC2)c1 | -4.3% |
| Cc1cc(C(=O)COc2ncnc3sccc23)c(C)n1C1CC1 | -0.1% |
| c1ccc(-c2nc(NCc3ccco3)c3ccccc3n2)nc1 | 20% |
| c1ccc(Nc2nc(N3CCOCC3)nc(N3CCOCC3)n2)cc1 | 5% |
| COc1cccc2cc(C(=O)C3=C(O)C(=O)N(CCCN4CCOCC4)C3c3ccncc3)oc12 (centres undefined) | 3.9% |
| CCCn1c(NCc2ccco2)nc2ccccc21 | -3.7% |
| CCOC(=O)c1c(NC(=O)c2ccco2)sc2c1CCCCC2 | 11.4% |
| O=C(COc1ccc(Cl)cc1)NCc1nnc(SCC(=O)Nc2ccccc2)o1 | -7.7% |
| COc1ccc(-c2nc3ccccc3s2)cc1O | -3.4% |
| COc1cc2nc(N3CCN(C(=O)C4COc5ccccc5O4)CC3)nc(N)c2cc1OC (centres undefined) | 43.4% |
| CCOC(=O)C1CCN(C(c2cccnc2)c2c(NC(=O)c3ccco3)sc(C)c2C)CC1 (centres undefined) | 82.5% (active) |
| N=c1n(CCN2CCCCC2)c2ccccc2n1CC(O)COc1ccccc1 (centres undefined) | 16% |
| Cc1cc(S(=O)(=O)N2CCC(NC(=O)C34CC5CC(CC(C5)C3)C4)CC2)ccc1-n1cnnn1 | -5.5% |
| O=C(NCc1ccco1)c1cccc(NC(=O)c2ccccc2)c1 | 33.2% |
| Cc1cc(C)n(-c2nc(Nc3ccccc3)nc(-n3nc(C)cc3C)n2)n1 | 9.6% |
| CN(C)c1ccc(C(=O)c2ccc(N(C)C)c(N)c2)cc1N | 46% |

| SMILES | cytotoxicity |
| --- | --- |
| CN(c1ccc(O)cc1)c1nc(-c2ccccc2)cs1 | 4.5% |
| CN(C)CCCNC(=O)CCC1CCCCC1 | 1.5% |
| COc1ccc(/C=N/n2cc(-c3ccccc3)nc2N)cc1 | 70.8% (active) |
| CCOc1ccc(-c2nnn(CC(=O)Nc3ccccc3OC)n2)cc1OCC | -3.2% |
| COc1ccc(-c2nnn(CC(=O)N(C3CCCCC3)C(C)C(=O)NC3CCCC3)n2)cc1OC (centres undefined) | -4.4% |
| CCOc1ccccc1Nc1nnc(SCc2ccc(C(=O)OC)o2)s1 | 57.3% (active) |
| N#Cc1c(N)oc(-c2ccccc2)c1-c1ccccc1 | -9.5% |
| COc1ccc2nc(NC(=O)c3cnccn3)sc2c1 | 4.7% |
| O=C(c1cccc(Cl)c1)N1CCN(c2ccccn2)CC1 | -21.5% |
| COc1ccc(C2C3=C(Nc4ncnn42)c2ccccc2CCC3)cc1 (centres undefined) | -11.9% |
| O=C(O)c1cccc(Nc2nc(N3CCOCC3)nc(N3CCOCC3)n2)c1 | 1.7% |
| O=C(NC1CCCCC1)C(c1ccc(F)cc1)N(Cc1ccco1)C(=O)Cn1nnc2ccccc21 (centres undefined) | -8.2% |
| CC(OC(=O)C1CC=CCC1C(N)=O)C(Cl)=C(Cl)Cl (centres undefined) | -9.4% |
| C=CCn1c(N)c(-c2nc3ccccc3n2C)sc1=S | 50.1% (active) |
| CN=C(Nc1cc(C)nn1CCC#N)c1ccccc1F | 4.4% |
| COc1cc(C(=O)OC(C)CN2CCN(C)CC2)cc(OC)c1OC (centres undefined) | -37.3% |
| CC(=O)N1CC=C2C(C#N)=C(N)C(C#N)(C#N)[C@H](c3ccoc3)[C@H]2C1 | 13.2% |
| COc1cccc(-c2nc(NCCN3CCOCC3)c3ccccc3n2)c1O | 53.1% (active) |
| COc1cc(C(=O)NCc2ccc(-c3nc4ccccc4o3)cc2)cc(OC)c1OC | 2.5% |
| CN(C1CCCCC1)S(=O)(=O)c1ccc(-n2cnnn2)cc1 | -13.1% |
| O=C(c1ccco1)N1C2C=CC(C2)C1(C(F)(F)F)C(F)(F)F (centres undefined) | 0.4% |
| Cn1c(C(=O)Nc2ccc3c(c2)OCCO3)cc2c(=O)n(C)c3ccccc3c21 | 48.6% |
| Nc1nnc(N2CCCCC2)s1 | -11.2% |
| CCSC1=C(C#N)C2(CCCCC2)C(C#N)=C(N)N1 | 1.2% |
| CC(=O)O[C@]1(C(C)=O)CC[C@H]2[C@@H]3C=C(Cl)C4=CC(=O)CC[C@]4(C)[C@H]3CC[C@@]21C | 76.4% (active) |

| SMILES | cytotoxicity |
| --- | --- |
| COc1cc(C(C)=O)ccc1OC(=O)C(C)N1C(=O)c2ccccc2C1=O (centres undefined) | -5.8% |
| CC(=O)C1=C(C)N=c2s/c(=C/c3ccc4c(c3)OCO4)c(=O)n2C1c1ccc(N(C)C)cc1 (centres undefined) | -0.2% |
| COc1ccccc1NC(=O)N(CCN(C)C)Cc1cc2cc(C)ccc2[nH]c1=O | 19.6% |
| CCCn1c(NC(=O)c2ccccc2)nc2ccccc21 | -14.1% |
| COc1cccc(C2=NOC(C(=O)NCc3ccc(F)cc3)C2)c1 (centres undefined) | 49.7% |
| CCOC(=O)c1ccccc1NC(=O)CN1CCC(n2nnc3cc(F)ccc32)CC1 | 15.3% |
| Cc1cccc(C(=O)NC2CC3CCCC(C2)N3C(=O)NC2CCCCC2)c1 (centres undefined) | -1.9% |
| CCOC(=O)c1c(NC(N)=O)sc(C)c1C | 7.3% |
| Cc1cc(=S)n(-c2ccccc2)n1C | -7.8% |
| N#Cc1cc(C(=O)c2cc(Br)ccc2O)cn(C2CC2)c1=O | 10.6% |
| COc1ccc(CC(=O)Nc2cccc(-c3nnc(-c4ccc(C)cc4)o3)c2)cc1OC | 18.8% |
| Cc1ccc2c(CC(=O)NCc3ccco3)coc2c1C | 73.2% (active) |
| O=C(c1c[nH]c2ccccc12)C(O)C(c1ccccc1)N1CCOCC1 (centres undefined) | -15.9% |
| CCc1cccc(Nc2cc(C)nc3ncnn23)c1 | -4.4% |
| Cc1sc(NC(=O)c2ccco2)c(C(c2cccnc2)N2CCN(c3ccc(F)cc3)CC2)c1C (centres undefined) | 1.9% |
| Cc1ccc(C)c(S(=O)(=O)C(C#N)c2nc3ccccc3nc2N2CC(C)OC(C)C2)c1 (centres undefined) | 59.3% (active) |
| CCC(CC)C1C(C#N)=C(N)Oc2n[nH]c(C)c21 (centres undefined) | 56.7% (active) |
| O=C1CC(c2ccco2)CC(O)=C1C=NCCO (centres undefined) | -9.5% |
| CC1C(=O)C(C)C(c2cccs2)NC1c1cccs1 (centres undefined) | -4.9% |
| CCOC(=O)c1[nH]c(C)c(C(=O)NCC2CCCO2)c1C (centres undefined) | 5.6% |
| Cc1c(S(=O)(=O)N2CCN(c3cccc(C(F)(F)F)c3)CC2)c(=O)n(C)c(=O)n1C | 5.8% |
| C=CCn1c(C)cc(C(=O)CSc2nnc(NCc3ccccc3)s2)c1C | 64.7% (active) |
| O=C(CSC1=NCCS1)NC1CCCCC1 | 3.6% |
| CCOc1ccccc1NC(=O)Cn1nnc(C(=O)Nc2ccccc2Cl)c1N | 3.6% |
